# Laboratory results from PubChem BioAssay AID504339 (National Center for Advancing Translational Sciences (NCATS), 2011).
# Among all 390,000 compounds or so, about 17,000 (4.4%) were called active. Where a call stands in place of a potency, no number is given. Inconclusive results (about 8%) are left out. Calls come from the whole dose curve; as a rule, active = well fitted inhibition curve with a large enough effect; inconclusive = small, poorly fitted or top-dose-only effect; inactive = no such curve, though single readings can be large or run the other way. This excerpt belongs to a sample that is enriched for actives.
# Target: Lysine-specific demethylase 4A (Homo sapiens) (UniProt O75164)
# Sequence (O75164 whole entry, looked up, the tested form may be a part): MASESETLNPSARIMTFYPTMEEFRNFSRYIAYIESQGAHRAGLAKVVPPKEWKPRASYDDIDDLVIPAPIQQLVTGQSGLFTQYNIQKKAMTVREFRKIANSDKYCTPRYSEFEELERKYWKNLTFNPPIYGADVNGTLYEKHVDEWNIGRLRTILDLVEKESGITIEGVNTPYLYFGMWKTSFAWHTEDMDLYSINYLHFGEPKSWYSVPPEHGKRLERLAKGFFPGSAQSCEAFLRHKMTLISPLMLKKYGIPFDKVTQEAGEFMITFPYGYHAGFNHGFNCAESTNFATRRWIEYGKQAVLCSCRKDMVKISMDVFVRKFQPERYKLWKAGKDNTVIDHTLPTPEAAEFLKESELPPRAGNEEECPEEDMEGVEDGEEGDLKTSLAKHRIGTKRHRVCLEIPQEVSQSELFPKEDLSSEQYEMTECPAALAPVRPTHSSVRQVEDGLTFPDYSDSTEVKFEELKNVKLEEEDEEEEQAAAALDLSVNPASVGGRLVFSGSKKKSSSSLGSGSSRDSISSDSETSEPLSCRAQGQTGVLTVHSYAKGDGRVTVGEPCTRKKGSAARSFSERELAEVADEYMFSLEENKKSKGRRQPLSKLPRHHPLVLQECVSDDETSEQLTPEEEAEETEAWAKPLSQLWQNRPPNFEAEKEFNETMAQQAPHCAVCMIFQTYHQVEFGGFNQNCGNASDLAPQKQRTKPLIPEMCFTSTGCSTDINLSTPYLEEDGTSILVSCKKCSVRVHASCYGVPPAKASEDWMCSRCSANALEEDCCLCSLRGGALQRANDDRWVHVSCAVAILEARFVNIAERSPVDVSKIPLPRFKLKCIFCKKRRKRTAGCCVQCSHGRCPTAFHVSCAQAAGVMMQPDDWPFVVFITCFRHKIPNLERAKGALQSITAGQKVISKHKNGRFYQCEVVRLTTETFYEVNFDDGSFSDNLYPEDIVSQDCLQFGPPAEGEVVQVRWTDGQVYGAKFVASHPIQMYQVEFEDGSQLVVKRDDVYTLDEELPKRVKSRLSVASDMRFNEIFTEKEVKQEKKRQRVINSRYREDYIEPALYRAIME
# Assay: qHTS Assay for Inhibitors of JMJD2A-Tudor Domain; note: nearly all actives have a fitted effect of over 50% in size
# Settings: AlphaScreen JMJD2A-Tudor / H3K4me3 peptide binding; series mostly up to 114 µM
# Potency is the fitted concentration of half-maximal effect.
row,SMILES,Potency
1,O=C(C1CCN(CC2CCCCC2)CC1)N1CCCC1,50.1 µM (active)
2,C=C(C)C1(CCCC)C(=O)NC(=S)NC1=O,inactive
3,CCOc1ccc(-c2cc(C)[n+](CCN(CC)CC)c(-c3ccc(OCC)cc3)c2)cc1,inactive
4,CCOC(=O)C1(Cc2ccc(Cl)cc2)CCN(C(C)CCn2cccn2)CC1 (stereo not drawn),inactive
5,COc1ccccc1-n1c(O)c(C=NC2CC2)c(=O)[nH]c1=O,inactive
6,COC(=O)C1=C(c2cc3ccccc3s2)C[C@@H]2CC[C@H]1N2C(=O)NCc1cccc2ccccc12,inactive
7,O=C(O)COc1ccccc1/C=C1\C(=O)NC(=O)N(CCC2=CCCCC2)C1=O,inactive
8,Cc1ccccc1N1C(=O)NC(=O)/C(=C\c2cc(C)n(C)c2C)C1=O,inactive
9,CCC(=NCCc1ccccc1)c1c(O)n(C2CCCCC2)c(=O)[nH]c1=O,inactive
10,COc1ccc(CN2C(=O)NC(=O)/C(=C\c3ccc(OC)c(OC)c3OC)C2=O)cc1,56.2 µM (active)
11,CN(C)P(=S)(Nc1ccccc1)C(Cl)(Cl)Cl (stereo not drawn),inactive
12,O=C(O)C1CSC(c2cccnc2)N1 (stereo not drawn),7.94 µM (active)
13,CCC(=O)CC(c1ccc([N+](=O)[O-])cc1)c1c(O)c2ccccc2oc1=O (stereo not drawn),inactive
14,COC(=O)N(c1ccc(OC)cc1)P1(=S)OCCC(C)O1 (stereo not drawn),79.4 µM (active)
15,Oc1ccc2c3c1OC1[C@H](O)CC[C@@]4(O)[C@@H](C2)N(CC2CC2)CC[C@]314 (stereo partly drawn),inactive
16,Cc1nnc(NC(=O)c2cccn(Cc3cccc(F)c3)c2=O)s1,inactive
17,O=c1c2ccccc2nc(-c2ccc(Cl)cc2Cl)n1-c1ccncc1,inactive
18,COC(=O)[C@@H]1C(OC(=O)c2ccccc2)CC2CCC1N2C (stereo partly drawn),inactive
19,COCCNC(=O)CN1C2CCC1CC(O)(c1cccnc1)C2 (stereo not drawn),inactive
20,CC(=O)c1c(O)n(C2CCCCCC2)c(=O)[nH]c1=O,inactive

row,SMILES,Potency
1,C=Cn1ccnc1P(=S)(c1cc(N(CC)CC)ns1)c1nccn1C=C,inactive
2,O=c1[nH]c(=O)n(Cc2ccccc2)c(O)c1/C=N/Nc1c(F)c(F)c(F)c(F)c1F,inactive
3,COc1ccc(Br)cc1CNCCc1cccc(Cl)c1,22.4 µM (active)
4,COC1C(O)C(C)OC(OC2CCC3(C=O)C(CCC4C3CCC3(C)C(C5=CC(=O)OC5)CCC43O)C2)C1O (stereo not drawn),inactive
5,COC(=O)C1=C(c2c(C)noc2C)C[C@@H]2CC[C@H]1N2C(=O)NCc1ccc2c(c1)OCO2,inactive
6,CC1CCCN1CCC(C(N)=O)(c1ccccc1)c1ccccc1 (stereo not drawn),inactive
7,CCCCCCCCCCCCn1ccc(=N)cc1,inactive
8,C[C@]12CC[C@H](O)CC1=C([N+](=O)[O-])CC1C2CC[C@@]2(C)C1CC[C@@H]2O (stereo partly drawn),inactive
9,O=C(C1CC(=O)N(C2CCCC2)C1)N1CCC2(CC1)OCCO2 (stereo not drawn),inactive
10,COC(=O)C1=C(c2cccc(OCc3ccccc3)c2)C[C@@H]2CC[C@H]1N2C(=O)NCc1ccc(Br)cc1,inactive
11,CCN(CC)C(=O)c1ccc(NC(=O)c2cc(-n3cnnc3)ccc2Cl)cc1,inactive
12,O=C(O)c1cc[c]([Sb](=[O])([OH])[OH])cc1[N+](=O)[O-],0.316 µM (active)
13,Cc1ccc(Cn2nnnc2CN2CCC(n3nnc4ccccc43)CC2)cc1,50.1 µM (active)
14,c1cncc(CNC2=NCCC2)c1,inactive
15,CCOCCc1c(O)[nH]c(=S)[nH]c1=O,79.4 µM (active)
16,O=C(N/N=C/c1c(O)n(C2CC2)c(=S)[nH]c1=O)c1ccccc1,56.2 µM (active)
17,COC1=CC=C2[C@H]3Cc4ccc(OC)c5c4[C@@]2(CCN3C)C1O5 (stereo partly drawn),inactive
18,CC(C)c1ccc(-n2c(O)c(/C=N/N3CCOCC3)c(=O)[nH]c2=S)cc1,inactive
19,CN(C)C(=O)NC(O)C(Cl)(Cl)Cl (stereo not drawn),inactive
20,CCC1(C)CC(CCNCc2ccc(N(C)C)cc2)(c2ccc(F)cc2)CCO1 (stereo not drawn),44.7 µM (active)

row,SMILES,Potency
1,CC(=O)C1(O)CCC2C3CCC4=C(Cl)C(=O)CCC4(C)C3CCC21C (stereo not drawn),inactive
2,CC1C(=O)OC2CCN3CC=C(COC(=O)C(C)(O)C1(C)O)C23 (stereo not drawn),inactive
3,O=c1[nH]c(=S)n(C2CC2)c(O)c1/C=N/N1CCOCC1,inactive
4,CC12CCC(O)CC1CCC1C2CCC2(C)C(C(=O)CC(O)C(F)(F)F)CCC12 (stereo not drawn),inactive
5,CC(=O)OC1C2(CC3N4C(=O)C5(CO)SSC4(CC31O)C(=O)N5C)OC(C)C(C)(C)C2=O (stereo not drawn),inactive
6,O=C(COC(=O)c1ccccc1)Nc1ccc(Cl)cc1C(=O)c1ccccc1,inactive
7,O=C(Nc1ccc(Cl)cc1C(=O)c1ccccc1)c1cc(Cl)cc(Cl)c1,inactive
8,C[C@]12CCC3C(CC[C@H]4[C@H](O)[C@H](O)CC[C@]34C)C1CCC2=O (stereo partly drawn),inactive
9,COC(=O)C1=C(c2ccc(C(C)=O)cc2)C[C@@H]2CC[C@H]1N2C(=O)NCCNC(C)=O,inactive
10,COP(=O)(OC)C(NC(=O)c1ccc(C)cc1)C(Cl)(Cl)Cl (stereo not drawn),inactive
11,Cc1cccc(Cn2cccc(C(=O)Nc3ccc4c(c3)OCCO4)c2=O)c1,inactive
12,NCCc1c[nH]c2ccc(O)cc12,inactive
13,COc1cccc(N2C(=O)NC(=O)/C(=C\c3ccc([N+](=O)[O-])s3)C2=O)c1,35.5 µM (active)
14,Nc1ccc([N+](=O)[O-])cc1,inactive
15,CCOc1ccc(CN(CCCl)CCCl)cc1C(=O)OC,25.1 µM (active)
16,c1cc2c(cc1C1OCC3C(c4ccc5c(c4)OCO5)OCC13)OCO2 (stereo not drawn),inactive
17,COc1cccc(OC)c1C(=O)NC(=S)N1C[C@H]2C[C@H](C1)c1cccc(=O)n1C2,inactive
18,c1ccc(CCNC2CCCCCC2)cc1,70.8 µM (active)
